In the supplement of paper PMC6411743:
± gives the standard deviation of the averaged measurements. The full data set covers some 6,200 targets. This sample favours those with the largest changes.

Compound: Nc1ncnc2c1ncn2[C@@H]1O[C@H](COP(=O)(O)OP(=O)(O)NP(=O)(O)O)[C@@H](O)[C@H]1O [adenylyl imidodiphosphate]
Experiment: NP40-soluble protein abundance relative to vehicle (solubility fold change) (ratio); higher = more soluble protein in presence of AMP-PNP
In short: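 Crude Jurkat lysate, prepared by Dounce homogenisation, was exposed to eight concentrations from 0.1 to 10 mM for 10 min at room temperature and then 3 min at 37 °C. Solubilisation used 0.8% NP40 with benzonase for 60 min at 4 °C, followed by ultracentrifugation and TMT labelling of the supernatant for LC-MS/MS. After vsn normalisation of intensities, each value is the fold change against the detergent-processed vehicle within each replicate, across three independent experiments.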

Sequence of UniProt O75152 (O75152 whole entry): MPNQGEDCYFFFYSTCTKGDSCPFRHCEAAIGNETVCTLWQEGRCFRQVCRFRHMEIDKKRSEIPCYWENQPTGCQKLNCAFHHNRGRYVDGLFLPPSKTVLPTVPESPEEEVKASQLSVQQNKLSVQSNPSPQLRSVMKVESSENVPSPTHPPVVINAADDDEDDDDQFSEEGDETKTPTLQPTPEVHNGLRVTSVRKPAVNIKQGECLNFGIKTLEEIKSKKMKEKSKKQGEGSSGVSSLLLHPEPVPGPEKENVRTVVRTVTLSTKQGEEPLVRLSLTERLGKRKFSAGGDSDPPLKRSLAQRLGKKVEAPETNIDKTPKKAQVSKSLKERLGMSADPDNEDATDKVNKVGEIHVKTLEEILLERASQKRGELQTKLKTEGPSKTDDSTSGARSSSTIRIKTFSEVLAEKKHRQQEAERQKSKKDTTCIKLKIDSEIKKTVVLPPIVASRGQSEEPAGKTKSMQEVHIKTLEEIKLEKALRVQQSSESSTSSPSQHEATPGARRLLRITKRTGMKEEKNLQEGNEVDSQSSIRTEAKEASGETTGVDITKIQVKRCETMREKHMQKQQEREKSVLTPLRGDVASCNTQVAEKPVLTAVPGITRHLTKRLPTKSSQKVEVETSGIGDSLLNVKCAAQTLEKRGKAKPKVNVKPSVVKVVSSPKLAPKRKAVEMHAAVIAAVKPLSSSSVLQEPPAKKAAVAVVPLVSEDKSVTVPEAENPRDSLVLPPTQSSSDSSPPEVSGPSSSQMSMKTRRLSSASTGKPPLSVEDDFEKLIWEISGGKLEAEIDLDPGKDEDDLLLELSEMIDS
Sequence of UniProt O43633 (O43633 whole entry): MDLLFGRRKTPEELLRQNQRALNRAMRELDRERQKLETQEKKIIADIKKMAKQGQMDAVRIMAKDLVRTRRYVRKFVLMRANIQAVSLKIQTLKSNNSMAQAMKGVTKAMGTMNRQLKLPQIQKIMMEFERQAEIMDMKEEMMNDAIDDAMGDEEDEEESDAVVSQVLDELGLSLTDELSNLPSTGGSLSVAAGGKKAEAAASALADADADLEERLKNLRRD
Sequence of UniProt O14646 (O14646 whole entry): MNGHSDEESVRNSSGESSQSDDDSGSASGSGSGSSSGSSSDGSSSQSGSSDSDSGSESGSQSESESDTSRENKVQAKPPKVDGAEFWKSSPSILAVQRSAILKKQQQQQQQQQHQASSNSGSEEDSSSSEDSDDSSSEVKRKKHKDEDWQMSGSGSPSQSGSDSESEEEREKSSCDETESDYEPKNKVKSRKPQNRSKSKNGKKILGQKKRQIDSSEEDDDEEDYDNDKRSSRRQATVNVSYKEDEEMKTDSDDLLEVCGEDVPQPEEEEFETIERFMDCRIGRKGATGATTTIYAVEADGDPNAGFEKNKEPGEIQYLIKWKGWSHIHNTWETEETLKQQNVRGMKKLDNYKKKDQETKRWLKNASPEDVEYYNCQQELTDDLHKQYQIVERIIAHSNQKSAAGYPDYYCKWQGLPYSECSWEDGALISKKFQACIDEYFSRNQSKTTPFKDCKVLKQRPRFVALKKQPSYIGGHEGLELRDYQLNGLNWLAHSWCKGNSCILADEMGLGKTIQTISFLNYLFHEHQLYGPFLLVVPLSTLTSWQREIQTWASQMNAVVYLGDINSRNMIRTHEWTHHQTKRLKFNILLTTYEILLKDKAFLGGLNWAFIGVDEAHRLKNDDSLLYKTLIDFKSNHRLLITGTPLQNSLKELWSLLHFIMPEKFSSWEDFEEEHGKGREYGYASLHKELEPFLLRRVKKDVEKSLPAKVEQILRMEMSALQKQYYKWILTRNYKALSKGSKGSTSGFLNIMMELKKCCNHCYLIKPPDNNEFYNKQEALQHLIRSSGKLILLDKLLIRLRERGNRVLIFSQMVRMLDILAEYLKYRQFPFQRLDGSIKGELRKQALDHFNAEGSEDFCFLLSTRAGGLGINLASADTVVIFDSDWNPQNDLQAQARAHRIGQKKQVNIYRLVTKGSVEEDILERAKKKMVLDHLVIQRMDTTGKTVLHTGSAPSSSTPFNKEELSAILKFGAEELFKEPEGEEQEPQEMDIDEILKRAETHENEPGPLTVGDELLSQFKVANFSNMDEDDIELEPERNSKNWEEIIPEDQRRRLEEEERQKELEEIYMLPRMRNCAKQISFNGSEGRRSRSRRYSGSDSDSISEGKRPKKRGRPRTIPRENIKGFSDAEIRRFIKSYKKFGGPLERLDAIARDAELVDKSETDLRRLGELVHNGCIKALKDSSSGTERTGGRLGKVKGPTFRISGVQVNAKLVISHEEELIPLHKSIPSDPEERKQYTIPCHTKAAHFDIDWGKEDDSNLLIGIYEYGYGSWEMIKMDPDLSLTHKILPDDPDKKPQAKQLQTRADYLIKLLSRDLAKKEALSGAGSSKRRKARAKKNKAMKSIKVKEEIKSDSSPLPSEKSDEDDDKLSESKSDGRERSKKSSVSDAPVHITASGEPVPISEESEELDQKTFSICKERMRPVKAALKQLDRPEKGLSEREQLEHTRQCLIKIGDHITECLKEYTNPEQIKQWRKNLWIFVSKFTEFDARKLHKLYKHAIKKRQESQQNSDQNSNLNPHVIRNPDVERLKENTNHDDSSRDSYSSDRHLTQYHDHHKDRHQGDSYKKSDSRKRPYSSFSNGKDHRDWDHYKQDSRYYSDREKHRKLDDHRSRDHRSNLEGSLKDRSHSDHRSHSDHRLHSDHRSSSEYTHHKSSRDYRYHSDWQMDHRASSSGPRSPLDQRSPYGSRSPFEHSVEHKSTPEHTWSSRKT
Sequence of UniProt Q9HC38 (Q9HC38 whole entry, one chain of several): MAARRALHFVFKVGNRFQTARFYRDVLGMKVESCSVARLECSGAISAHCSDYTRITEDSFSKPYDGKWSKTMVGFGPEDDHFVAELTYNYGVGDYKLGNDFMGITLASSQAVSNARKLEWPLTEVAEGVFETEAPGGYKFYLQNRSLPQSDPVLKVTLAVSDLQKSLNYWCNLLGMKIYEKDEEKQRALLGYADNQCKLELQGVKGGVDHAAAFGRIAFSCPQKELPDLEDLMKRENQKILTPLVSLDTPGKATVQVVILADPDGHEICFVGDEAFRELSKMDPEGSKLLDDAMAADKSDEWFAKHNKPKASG
Sequence of UniProt Q9Y2K7 (Q9Y2K7 whole entry, one chain of several): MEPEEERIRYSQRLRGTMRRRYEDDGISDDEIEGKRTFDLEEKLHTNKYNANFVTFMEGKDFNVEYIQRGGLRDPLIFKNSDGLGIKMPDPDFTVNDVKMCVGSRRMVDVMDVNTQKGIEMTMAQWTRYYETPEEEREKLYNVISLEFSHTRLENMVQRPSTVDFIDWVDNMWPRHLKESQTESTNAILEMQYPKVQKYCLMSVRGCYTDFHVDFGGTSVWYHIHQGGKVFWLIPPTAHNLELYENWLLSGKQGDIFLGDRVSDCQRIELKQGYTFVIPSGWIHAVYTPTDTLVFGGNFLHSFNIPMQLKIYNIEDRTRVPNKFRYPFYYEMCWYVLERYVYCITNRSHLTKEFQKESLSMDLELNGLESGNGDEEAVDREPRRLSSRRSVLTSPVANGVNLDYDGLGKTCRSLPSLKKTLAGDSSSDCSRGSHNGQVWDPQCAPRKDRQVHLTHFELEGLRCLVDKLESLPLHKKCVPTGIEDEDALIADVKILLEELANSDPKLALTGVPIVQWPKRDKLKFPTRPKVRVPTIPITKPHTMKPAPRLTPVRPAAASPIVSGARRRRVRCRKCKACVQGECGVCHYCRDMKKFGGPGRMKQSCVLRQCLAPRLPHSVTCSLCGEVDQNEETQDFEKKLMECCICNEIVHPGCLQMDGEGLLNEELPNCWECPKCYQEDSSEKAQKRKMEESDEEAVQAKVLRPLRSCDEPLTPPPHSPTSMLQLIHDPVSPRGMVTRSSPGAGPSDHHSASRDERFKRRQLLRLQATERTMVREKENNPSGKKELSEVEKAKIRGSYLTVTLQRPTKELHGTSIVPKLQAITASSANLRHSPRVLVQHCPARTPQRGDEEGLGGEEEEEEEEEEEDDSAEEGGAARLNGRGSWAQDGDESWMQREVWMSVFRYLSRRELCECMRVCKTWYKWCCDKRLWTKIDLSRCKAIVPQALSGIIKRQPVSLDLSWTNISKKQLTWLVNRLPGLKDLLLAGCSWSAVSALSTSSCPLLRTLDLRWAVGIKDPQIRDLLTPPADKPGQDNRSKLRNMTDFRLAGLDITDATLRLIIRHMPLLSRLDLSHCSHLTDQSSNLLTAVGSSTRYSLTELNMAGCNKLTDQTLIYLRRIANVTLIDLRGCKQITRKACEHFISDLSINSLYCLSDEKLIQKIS
Sequence of UniProt Q9H7P6 (Q9H7P6 whole entry, one chain of several): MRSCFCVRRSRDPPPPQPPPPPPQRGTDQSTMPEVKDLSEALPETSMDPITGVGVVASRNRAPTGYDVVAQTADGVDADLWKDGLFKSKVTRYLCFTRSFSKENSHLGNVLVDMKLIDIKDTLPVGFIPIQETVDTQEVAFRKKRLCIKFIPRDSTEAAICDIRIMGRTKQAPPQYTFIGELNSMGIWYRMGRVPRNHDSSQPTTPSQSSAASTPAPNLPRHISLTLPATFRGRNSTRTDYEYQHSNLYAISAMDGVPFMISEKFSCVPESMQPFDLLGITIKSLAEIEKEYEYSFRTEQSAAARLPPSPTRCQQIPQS
Sequence of UniProt Q13557 (Q13557 whole entry, one chain of several): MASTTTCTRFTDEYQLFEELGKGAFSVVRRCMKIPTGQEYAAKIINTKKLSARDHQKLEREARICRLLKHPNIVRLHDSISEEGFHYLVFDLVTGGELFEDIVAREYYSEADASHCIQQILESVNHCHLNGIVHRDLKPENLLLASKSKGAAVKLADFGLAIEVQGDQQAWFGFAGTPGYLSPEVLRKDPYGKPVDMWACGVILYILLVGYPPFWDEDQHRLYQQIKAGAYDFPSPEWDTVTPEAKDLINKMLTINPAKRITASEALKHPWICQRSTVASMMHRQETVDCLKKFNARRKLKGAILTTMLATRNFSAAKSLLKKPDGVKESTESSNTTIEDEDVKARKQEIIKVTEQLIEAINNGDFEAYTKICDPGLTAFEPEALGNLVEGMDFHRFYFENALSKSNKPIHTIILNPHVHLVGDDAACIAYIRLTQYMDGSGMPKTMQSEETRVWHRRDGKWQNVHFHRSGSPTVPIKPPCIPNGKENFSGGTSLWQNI

Target	NP40-soluble protein abundance (concentration: 1mM)	NP40-soluble protein abundance (concentration: 2mM)	NP40-soluble protein abundance (concentration: 4mM)	NP40-soluble protein abundance (concentration: 6mM)	NP40-soluble protein abundance (concentration: 8mM)	NP40-soluble protein abundance (concentration: 10mM)
A8MXP9|P43243 (UniProt P43243)	1.03 ± 0.033	1.07 ± 0.016	1.05 ± 0.016	1.07 ± 0.042	1.08 ± 0.025	1.1 ± 0.028
F5H7T0|F6RJM5|Q96S38|Q96S38-2 (UniProt Q96S38)	0.999 ± 0.0077	1.02 ± 0.028	1.01 ± 0.034	0.9695 ± 0.004	0.991 ± 0.023	0.965 ± 0.046
E9PBG7|E9PF82|Q13557|Q13557-10|Q13557-11|Q13557-12|Q13557-3|Q13557-4|Q13557-5|Q13557-6|Q13557-8|Q13557-9 (UniProt Q13557)	0.94 ± 0.026	0.989 ± 0.049	0.903 ± 0.017	0.89 ± 0.054	0.878 ± 0.022	0.88 ± 0.027
F8WF69|P09496-2 (UniProt P09496)	0.9494 ± 0.001	0.919 ± 0.057	0.873 ± 0.05	0.833 ± 0.033	0.806 ± 0.014	0.813 ± 0.018
UniProt O00567	1.08 ± 0.026	1.08 ± 0.024	1.16 ± 0.026	1.25 ± 0.056	1.37 ± 0.087	1.53 ± 0.12
F6TLX2|Q9HC38-2 (UniProt Q9HC38)	1.01 ± 0.02	1.01 ± 0.014	0.981 ± 0.03	0.958 ± 0.035	0.938 ± 0.034	0.95 ± 0.047
B8ZZS2|Q13506|Q13506-2 (UniProt Q13506)	0.9966 ± 0.0056	1.02 ± 0.019	0.9788 ± 0.0084	1.024 ± 0.0073	1.01 ± 0.029	1.008 ± 0.0093
H3BLV9|Q5R363|Q96SB4|Q96SB4-3|Q96SB4-4 (UniProt Q96SB4)	1.08 ± 0.011	1.14 ± 0.035	1.22 ± 0.035	1.29 ± 0.036	1.359 ± 0.011	1.46 ± 0.044
FAM20B (UniProt O75063)	0.973 ± 0.02	0.993 ± 0.022	0.978 ± 0.024	0.99 ± 0.024	0.963 ± 0.016	1 ± 0.042
HMGN4 (UniProt O00479)	1.024 ± 0.01	1.01 ± 0.047	1.04 ± 0.056	1.1 ± 0.07	1.08 ± 0.075	1.22 ± 0.076
UniProt O75037|O75037-2	1.03 ± 0.042	1.06 ± 0.018	1.04 ± 0.05	1.01 ± 0.04	1 ± 0.032	1.04 ± 0.052
UniProt O60508|Q5SRN1	1.03 ± 0.018	1.07 ± 0.029	1.06 ± 0.026	1.09 ± 0.059	1.08 ± 0.044	1.13 ± 0.056
E7EQT4|Q9UKV3-5|S4R3H4|Q9UKV3-3 (UniProt Q9UKV3)	1.05 ± 0.061	1.1 ± 0.021	1.05 ± 0.07	1.03 ± 0.09	0.972 ± 0.04	1.04 ± 0.069
E9PB61|Q86V81 (UniProt Q86V81)	0.969 ± 0.032	1.08 ± 0.042	1.09 ± 0.027	1.27 ± 0.081	1.41 ± 0.14	1.6 ± 0.28
F8W922|Q9H7P6|Q9H7P6-2 (UniProt Q9H7P6)	1.01 ± 0.013	0.98 ± 0.022	0.989 ± 0.02	1.02 ± 0.032	1.02 ± 0.016	1.02 ± 0.013
K4DI93|Q13620-1 (UniProt Q13620)	0.991 ± 0.011	0.936 ± 0.05	0.9972 ± 0.0076	0.992 ± 0.028	1 ± 0.017	0.995 ± 0.024
UniProt O14646|O14646-2	1.07 ± 0.052	1.15 ± 0.023	1.23 ± 0.077	1.33 ± 0.14	1.41 ± 0.11	1.49 ± 0.15
UniProt A3KMH1|A3KMH1-3	0.93 ± 0.024	0.858 ± 0.098	0.933 ± 0.025	0.874 ± 0.035	0.879 ± 0.017	0.8557 ± 0.0057
K7EIU8|Q13485 (UniProt Q13485)	0.986 ± 0.065	0.936 ± 0.062	0.99 ± 0.091	1.04 ± 0.084	1.08 ± 0.08	1.03 ± 0.093
A0A0B4J220 (UniProt E9PRG8)	1.14 ± 0.051	1.15 ± 0.057	1.2 ± 0.045	1.26 ± 0.1	1.4 ± 0.053	1.39 ± 0.046
A0A0A0MTB8|Q8NI36 (UniProt Q8NI36)	1.1 ± 0.06	1.15 ± 0.11	1.37 ± 0.12	1.55 ± 0.11	1.73 ± 0.16	1.78 ± 0.086
C9JJV1|Q9Y5U2|Q9Y5U2-2|A6NCC9|C9JHT9|E9PME3 (UniProt Q9Y5U2)	1.01 ± 0.013	1.04 ± 0.076	1.01 ± 0.01	0.968 ± 0.047	0.951 ± 0.048	0.968 ± 0.068
E7ESS3|K7EKW3|Q71RG4|Q71RG4-2 (UniProt Q71RG4)	1.01 ± 0.037	1.03 ± 0.045	1 ± 0.039	0.996 ± 0.012	1.01 ± 0.037	1 ± 0.032
E7EUU4|E7EX73|E9PGM1|Q04637-8|Q04637-4 (UniProt Q04637)	1.06 ± 0.036	1.12 ± 0.039	1.12 ± 0.045	1.14 ± 0.063	1.15 ± 0.039	1.17 ± 0.056
I3VM54|Q9Y2K7 (UniProt Q9Y2K7)	1.02 ± 0.016	1.08 ± 0.045	1.17 ± 0.037	1.26 ± 0.12	1.31 ± 0.11	1.43 ± 0.17
E9PGC5|Q15262-2|Q15262-3|Q15262-4|Q5TG12|Q15262 (UniProt Q15262)	1.02 ± 0.011	1.04 ± 0.053	1.02 ± 0.028	1.01 ± 0.015	0.997 ± 0.011	1.01 ± 0.019
F8VX10|F8VXI8|Q9H9L4 (UniProt Q9H9L4)	1.01 ± 0.014	1.06 ± 0.033	1.05 ± 0.033	1.02 ± 0.066	1.031 ± 0.0027	1.04 ± 0.044
CHMP2A (UniProt O43633)	0.949 ± 0.013	1.02 ± 0.094	0.936 ± 0.021	0.966 ± 0.043	0.971 ± 0.031	0.915 ± 0.078
ZC3H11A (UniProt O75152)	0.86 ± 0.11	0.883 ± 0.1	0.853 ± 0.13	0.936 ± 0.094	0.933 ± 0.098	1.03 ± 0.098
A0A0A0MTL5|Q13309|Q13309-2 (UniProt Q13309)	0.986 ± 0.041	0.965 ± 0.037	0.976 ± 0.029	0.932 ± 0.053	0.923 ± 0.036	0.91 ± 0.014
